In the OligoGym collection:

biological target: RNF19A; assay: pooled miR-30 sensor sort-seq; sequence = guide strand; conditions: shRNA
Further: reference of the scale not given here.

Sequence	sensor-assay potency score (higher = more potent)
TTGGGTTGTGTCTTGCTTCTGC	0.712
TTATATAAGCAGCACATCGTGG	-0.73
TCTGCTTGTACTTCCAACCTGT	0.605
TACATCTGCTTGTACTTCCAAC	-0.763
TAACATAATAGGAACACCGATA	-0.784
TTTGTGCTTTGAAACATCCTTG	0.0546
TACAGTGGTAGCAAAACTCTGT	0.121
TATATTTAGAGATAAAACCTAT	-0.374
TTTTGTAATACTTATAACCTAA	-0.606
ATTTCTTTCATACACAACCAAC	-1.69
TTTGTTGTTCTAACAACTGTGC	-0.162
TTGTCGAGCAGCATCACAGGTC	0.0826

biological target: RNF219; assay: as above; conditions: shRNA

Sequence	sensor-assay potency score (higher = more potent)
TTAGCTTATCCACATCATCTTT	-0.899
TACTTGTATCTGTCACATCTAA	-0.451
TTGATCTGTGACTCCAAGCTGA	0.034
TCTGTTATCAACTTCAGCCTTC	0.456
TTCACTTGAATTTTTTAGCTGT	0.783
